# Measurements as given in ChEMBL document CHEMBL1157539, “Thousands of chemical starting points for antimalarial lead identification” (Nature, 2010).
# Tests used:
# Assay type in all cases: functional
# [1] = test system: Plasmodium falciparum; test: GSK_TCMDC: Inhibition of Plasmodium falciparum 3D7 in whole red blood cells, using parasite LDH activity as an index of growth. Test compounds present at 2uM
# [2] = test system: Plasmodium falciparum; test: GSK_TCMDC: Inhibition of Plasmodium falciparum Dd2 in whole red blood cells, using parasite LDH activity as an index of growth. Test compounds present at 2uM
# [3] = test system: HepG2; test: GSK_TCMDC: Percent inhibition of human HepG2 cell line. Test compounds present at 10uM.
smiles,measurement,setting,value
O=C(c1cccs1)N1N=C(c2cccs2)CC1c1cccc([N+](=O)[O-])c1 (stereo not drawn),Inhibition,[1],95%
same,Inhibition,[2],27%
same,Inhibition,[3],5%
Cc1nn(C)cc1C(C)Nc1nncc(-c2ccc(C(F)(F)F)cc2)n1 (stereo not drawn),Inhibition,[1],100%
same,Inhibition,[2],99%
same,Inhibition,[3],0%
O=C(c1cnn(-c2ccccc2)c1C(F)(F)F)N1CCN(c2ccnc3cc(Cl)ccc23)CC1,Inhibition,[1],89%
same,Inhibition,[2],94%
same,Inhibition,[3],34%
CC(Cc1ccc(NC(=O)c2ccc(CC(C)NCc3ccc(Cl)cc3)cc2)cc1)NCCc1cccc(Cl)c1 (stereo not drawn),Inhibition,[1],100%
same,Inhibition,[2],75%
same,Inhibition,[3],95%
CC(CN1CCN(C)CC1)C(=O)Nc1ccc(-c2csc(-c3nc4ccccc4[nH]3)c2)cc1 (stereo not drawn),Inhibition,[1],93%
same,Inhibition,[2],26%
same,Inhibition,[3],15%
COc1ccc(-c2nonc2NC(=O)c2ccc(OC(C)C)cc2)cc1OC,Inhibition,[1],100%
same,Inhibition,[2],99%
same,Inhibition,[3],11%
NC1=NC2(CCCCC2)N(OCCCCCCc2ccccc2)C(N)=N1,Inhibition,[1],100%
same,Inhibition,[2],69%
same,Inhibition,[3],73%
CN(Cc1cccc(O)c1)C1CCN(c2cc(NC(=O)c3ccc(F)cc3)ccn2)CC1.O=C(O)C(F)(F)F,Inhibition,[1],94%
same,Inhibition,[2],9%
same,Inhibition,[3],24%
CC(Oc1ccc(Cl)cc1)C(=O)N(C)C1CCN(CCCCCNC(=O)/C=C/c2ccc(Cl)c(Cl)c2)CC1 (stereo not drawn),Inhibition,[1],85%
same,Inhibition,[2],10%
same,Inhibition,[3],61%
FC(F)(F)c1cc(C(F)(F)F)c2cc(CNCCCNc3nc4ccccc4[nH]3)[nH]c2c1,Inhibition,[1],100%
same,Inhibition,[2],99%
same,Inhibition,[3],99%
O=C(Cc1cccc(Cl)c1)Nc1cccc(-c2c[nH]c3nc(Nc4cccc(OCc5ccccc5)c4)ncc23)c1.O=C(O)C(F)(F)F,Inhibition,[1],100%
same,Inhibition,[2],56%
same,Inhibition,[3],0%
